This passage reports outcome results from PubChem BioAssay (Tox21).

Records with an inconclusive call do not appear. Calls of active or inactive are those of the source. Calls come from the whole dose curve; as a rule, active = well fitted cell-killing curve with a large enough effect in the repeat runs; inconclusive = weak or mixed curves, or effect the other way; inactive = flat fitted curve, though single readings scatter.

This assay is described as follows: qHTS assay to identify small molecule antagonists of the androgen receptor (AR) signaling pathway using the MDA cell line - cell viability counter screen (AID 743041; note: nearly all actives have a fitted effect of over 45% in size). Conditions: MDA-kb2 viability, CellTiter-Fluor, 16 h, cells co-treated with R1881 androgen agonist; series mostly up to 70.3 µM. From the text:
National Center for Advancing Translational Sciences [NCATS]
NIH Chemical Genomics Center [NCGC]
U.S. Environmental Protection Agency [EPA]
National Institutes of Environmental Health Sciences [NIEHS]
National Toxicology Program [NTP]
U.S. Food and Drug Administration [FDA]
Androgen receptor (AR), a nuclear hormone receptor, plays a critical role in AR-dependent prostate cancer and other androgen related diseases. Endocrine disrupting chemicals (EDCs) and their interactions with steroid hormone receptors like AR may cause disruption of normal endocrine function as well as interfere with metabolic homeostasis, reproduction, developmental and behavioral functions. To identify the compounds that inhibit AR signaling, MDA-kb2 AR-luc cell line (from ATCC, deposited by Wilson et al.) was used to screen the Tox21 10K compound library. MDA-kb2 AR-luc cell line is human breast carcinoma cell line that was stably transfected with a luciferase reporter gene under control of the MMTV promoter containing response elements for both androgen receptor (AR) and glucocorticoid receptor (GR). The cytotoxicity of the Tox21 compound library against the MDA-kb2 AR-luc cell line was tested in parallel by measuring the cell viability using CellTiter-Fluor assay (Promega, Madison, WI) in the same wells.
Tox21 Assay Protocol Summary:
MDA-kb2 AR-luc cells were dispensed at 3,000 cells/4 uL/well of culture medium into white wall/solid-bottom 1536-well plates using a Multidrop Combi (ThermoFisher Scientific, Waltham, MA) dispenser. After the assay plates were incubated at a 37C and 0% CO2 for 5 hr, 23 nL of compounds dissolved in DMSO, positive controls or DMSO only was transferred to the assay plate by a Pintool station (Kalypsys, San Diego, CA), followed by addition of 1 uL of agonist (R1881) in culture medium using a Bioraptr Flying Reagent Dispenser (FRD) workstation (Beckman Coulter, Indianapolis, IN, USA). The plates were incubated at a 37C and 0% CO2 for 16 h. After 15.5 h incubation, 1uL of CellTiter-Fluor reagent (Promega) was added using a Bioraptr FRD to each plate for measuring cytotoxicity. The fluorescence intensity was quantified on a ViewLux plate reader (PerkinElmer, Shelton, CT) following 30 min incubation at 37C and 0% CO2.
Consider `CC(C)(C)C(=O)NCCCC(=O)O`, for which the outcome was inactive.

Take `CC(C)(C)c1ccc(N)cc1`: the result was inactive.

Consider `CCO[Si](CC(C)C)(OCC)OCC`, for which the result was inactive.

In the case of `CC(C)C(C)C`, the result was inactive.

Regarding `O=C(O)Cc1ccccc1Oc1ccc(Cl)cc1Cl`, the result was inactive.

`O=C(CCBr)N1CCN(C(=O)CCBr)CC1`: the outcome was inactive.

Turning to `CCOC(=O)[C@H](CCc1ccccc1)N[C@H]1CS[C@H](c2cccs2)CN(CC(=O)O)C1=O`, the outcome was inactive.

Turning to `CC/C=C/CCCCCCCCCCOC(C)=O`, the outcome was inactive.

`CCCCCCCCOCCC#N`: the outcome was inactive.

In the case of `CCCCC(CC)COC(=O)CC#N` (stereo not given), the result was inactive.

As to `Clc1cc(Cl)c(Cl)c(Cl)c1Cl`, the result was inactive.

`Cc1cc(C)c(C)c(C)c1`: the outcome was inactive.

Turning to `BrCCOc1ccccc1`, the result was inactive.

As to `CC(=O)c1c(C)cc(C(C)(C)C)cc1C`, the result was inactive.

As to `O=C(O)COc1ccc2ccccc2c1`, the result was inactive.

As for `CC[C@@]1(c2ccccc2)NC(=O)N(C)C1=O`, the outcome was inactive.

On to `CN(C)c1cc(NC(=O)CNC(C)(C)C)c(O)c2c1C[C@H]1C[C@H]3[C@H](N(C)C)C(=O)C(C(N)=O)=C(O)[C@@]3(O)C(=O)C1=C2O`, for which the outcome was inactive.

For `O=C(O)P(=O)(O)O`, the result was inactive.

Consider `O=S(=O)(O)c1cc(I)c(O)c2ncccc12`, for which the result was inactive.

As for `CCCCCC(=O)CC`, the result was inactive.

Turning to `CCC(C)(C)C`, the result was inactive.

Turning to `CNC(C)=O`, the outcome was inactive.

`O=C(O)CCC(=O)Nc1ccc(S(=O)(=O)Nc2nccs2)cc1`: the outcome was inactive.

For `COC(=O)N/N=C/c1c[n+]([O-])c2ccccc2[n+]1[O-]`, the outcome was inactive.

Regarding `Nc1nc(Cl)cc(Cl)n1`, the outcome was inactive.

In the case of `CCC(C)SSC(C)CC` (stereo not given), the outcome was inactive.

As to `c1coc(Cn2cccc2)c1`, the result was inactive.

On to `Cc1ccc2cccnc2c1`, for which the outcome was inactive.

On to `C=C(C)C(=O)OCCCC`, for which the outcome was inactive.

Consider `CC(O)CCCCn1c(=O)c2c(ncn2C)n(C)c1=O` (stereo not given), for which the result was inactive.

Regarding `CCN1CCN(C(=O)N[C@@H](C(=O)N[C@@H]2C(=O)N3C(C(=O)O)=C(CSc4nnnn4C)CS[C@H]23)c2ccc(O)cc2)C(=O)C1=O`, the outcome was inactive.

`CCc1ccc(CC)cc1`: the outcome was inactive.

Consider `O=C1c2ccccc2C(=O)N1CO`, for which the outcome was inactive.

Regarding `COc1ccc(Cl)cc1C`, the result was inactive.

Consider `CNCCc1ccccn1`, for which the result was inactive.

As for `CCOC(=O)c1ccc(N(C)C)cc1`, the result was inactive.

As for `CCCC(=O)C(CC)Sc1ccoc1C` (stereo not given), the outcome was inactive.

With `CCCCCCCCCCCCCCBr`, the result was inactive.

For `O=c1c(O)c(O)c1=O`, the outcome was inactive.

Regarding `COC(=O)c1c(C)cc(O)c(C)c1O`, the result was inactive.
